Data as given in the supplement of paper PMC10849652.
Of roughly 7,900 targets only a part is listed; those with a hit were picked by preference. About 0.6% of all pairs of compound and target were hits. Unmarked numbers belong to inactive results.

Compound: C[C@H](C1=CC=C(C=C1)C(=O)NC2=C3C=CNC3=NC=C2)N
Test: log2 fold change, soluble protein after heating vs DMSO (PISA); higher = thermal stabilisation; K562 cells, 10 uM, 30 min; active = over 0.2 and 3.5 SD of the protein, either way, in both replicates (recomputed)
Procedure, shortened: (§1)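 K562 cells at 2×10^6 cells/mL were exposed to 10 μM compound for 30 min, then aliquots were heated for 3 min across 48°C-58°C, pooled, and extracted in PBS containing 0.5% NP-40 at 4°C. The supernatant after 21,000xg for 90 min was taken as soluble protein and measured by TMTpro 16plex LC-MS/MS with channel sums equalised. Thermal stability is reported relative to control samples, with values from duplicates. Fold changes are given on a log2 scale.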

UniProt Q16630, sequence (Q16630 whole entry, looked up): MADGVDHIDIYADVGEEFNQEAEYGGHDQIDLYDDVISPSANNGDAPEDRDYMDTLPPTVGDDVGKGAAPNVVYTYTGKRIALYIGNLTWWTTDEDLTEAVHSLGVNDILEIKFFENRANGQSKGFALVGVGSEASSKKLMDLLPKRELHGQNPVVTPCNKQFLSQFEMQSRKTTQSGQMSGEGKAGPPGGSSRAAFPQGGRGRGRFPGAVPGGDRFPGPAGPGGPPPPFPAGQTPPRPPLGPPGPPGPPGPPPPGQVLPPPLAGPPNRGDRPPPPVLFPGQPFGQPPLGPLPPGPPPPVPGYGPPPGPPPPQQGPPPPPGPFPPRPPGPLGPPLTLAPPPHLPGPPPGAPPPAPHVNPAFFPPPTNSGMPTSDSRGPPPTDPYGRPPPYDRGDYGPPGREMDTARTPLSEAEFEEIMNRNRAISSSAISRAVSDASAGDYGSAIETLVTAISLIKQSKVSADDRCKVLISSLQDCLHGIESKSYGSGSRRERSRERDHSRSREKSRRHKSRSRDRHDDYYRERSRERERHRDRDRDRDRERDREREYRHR
UniProt O95319, sequence (O95319 whole entry, looked up): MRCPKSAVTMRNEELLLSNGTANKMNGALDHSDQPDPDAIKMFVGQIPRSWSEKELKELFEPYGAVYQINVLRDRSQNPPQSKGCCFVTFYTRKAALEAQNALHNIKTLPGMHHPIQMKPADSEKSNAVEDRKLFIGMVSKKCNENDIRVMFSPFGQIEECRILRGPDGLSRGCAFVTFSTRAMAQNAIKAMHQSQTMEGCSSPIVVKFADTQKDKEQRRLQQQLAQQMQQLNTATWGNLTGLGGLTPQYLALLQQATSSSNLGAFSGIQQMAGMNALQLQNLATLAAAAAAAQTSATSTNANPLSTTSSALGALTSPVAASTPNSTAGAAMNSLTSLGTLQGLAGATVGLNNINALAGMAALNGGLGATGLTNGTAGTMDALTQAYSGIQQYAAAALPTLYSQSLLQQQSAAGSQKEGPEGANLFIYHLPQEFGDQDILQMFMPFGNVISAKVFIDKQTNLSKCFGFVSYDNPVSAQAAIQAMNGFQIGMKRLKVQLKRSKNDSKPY
UniProt Q99807, sequence (Q99807 whole entry, looked up): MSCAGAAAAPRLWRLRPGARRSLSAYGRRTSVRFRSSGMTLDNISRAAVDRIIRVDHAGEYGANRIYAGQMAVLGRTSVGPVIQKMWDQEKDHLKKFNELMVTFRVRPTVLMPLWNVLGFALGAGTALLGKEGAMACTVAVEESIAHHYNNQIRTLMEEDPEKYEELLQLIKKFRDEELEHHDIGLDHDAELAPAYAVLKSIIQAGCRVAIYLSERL
UniProt Q8IUI8, sequence (Q8IUI8 whole entry, looked up): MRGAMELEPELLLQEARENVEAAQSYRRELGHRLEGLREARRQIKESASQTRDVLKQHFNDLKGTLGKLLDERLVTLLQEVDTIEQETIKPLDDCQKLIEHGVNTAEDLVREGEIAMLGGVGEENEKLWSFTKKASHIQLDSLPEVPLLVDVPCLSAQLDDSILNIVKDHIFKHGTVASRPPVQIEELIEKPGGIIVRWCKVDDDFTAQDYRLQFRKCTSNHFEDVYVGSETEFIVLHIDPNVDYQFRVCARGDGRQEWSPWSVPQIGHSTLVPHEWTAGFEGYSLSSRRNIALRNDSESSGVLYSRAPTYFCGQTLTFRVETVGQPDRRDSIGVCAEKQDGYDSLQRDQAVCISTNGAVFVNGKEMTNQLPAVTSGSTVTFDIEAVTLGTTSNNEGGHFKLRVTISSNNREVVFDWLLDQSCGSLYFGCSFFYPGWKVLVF
UniProt P08174, sequence (P08174 whole entry, looked up): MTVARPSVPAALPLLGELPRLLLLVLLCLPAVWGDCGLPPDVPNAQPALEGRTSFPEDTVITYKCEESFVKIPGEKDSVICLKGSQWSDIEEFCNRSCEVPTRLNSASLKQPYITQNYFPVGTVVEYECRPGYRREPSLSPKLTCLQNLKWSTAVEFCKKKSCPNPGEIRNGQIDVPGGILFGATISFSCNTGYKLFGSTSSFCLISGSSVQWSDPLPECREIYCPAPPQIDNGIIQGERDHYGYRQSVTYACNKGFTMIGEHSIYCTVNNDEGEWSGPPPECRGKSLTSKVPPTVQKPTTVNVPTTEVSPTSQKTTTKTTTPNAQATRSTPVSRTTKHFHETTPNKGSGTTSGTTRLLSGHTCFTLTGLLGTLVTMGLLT
UniProt Q99627, sequence (Q99627 whole entry, looked up): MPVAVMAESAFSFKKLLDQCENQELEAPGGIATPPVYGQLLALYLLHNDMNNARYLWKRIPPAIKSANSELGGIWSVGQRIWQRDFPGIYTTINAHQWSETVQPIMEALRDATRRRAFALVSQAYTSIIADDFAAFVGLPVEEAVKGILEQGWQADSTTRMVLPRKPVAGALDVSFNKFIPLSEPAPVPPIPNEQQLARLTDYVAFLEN
UniProt Q8IWV2, sequence (Q8IWV2 whole entry, looked up): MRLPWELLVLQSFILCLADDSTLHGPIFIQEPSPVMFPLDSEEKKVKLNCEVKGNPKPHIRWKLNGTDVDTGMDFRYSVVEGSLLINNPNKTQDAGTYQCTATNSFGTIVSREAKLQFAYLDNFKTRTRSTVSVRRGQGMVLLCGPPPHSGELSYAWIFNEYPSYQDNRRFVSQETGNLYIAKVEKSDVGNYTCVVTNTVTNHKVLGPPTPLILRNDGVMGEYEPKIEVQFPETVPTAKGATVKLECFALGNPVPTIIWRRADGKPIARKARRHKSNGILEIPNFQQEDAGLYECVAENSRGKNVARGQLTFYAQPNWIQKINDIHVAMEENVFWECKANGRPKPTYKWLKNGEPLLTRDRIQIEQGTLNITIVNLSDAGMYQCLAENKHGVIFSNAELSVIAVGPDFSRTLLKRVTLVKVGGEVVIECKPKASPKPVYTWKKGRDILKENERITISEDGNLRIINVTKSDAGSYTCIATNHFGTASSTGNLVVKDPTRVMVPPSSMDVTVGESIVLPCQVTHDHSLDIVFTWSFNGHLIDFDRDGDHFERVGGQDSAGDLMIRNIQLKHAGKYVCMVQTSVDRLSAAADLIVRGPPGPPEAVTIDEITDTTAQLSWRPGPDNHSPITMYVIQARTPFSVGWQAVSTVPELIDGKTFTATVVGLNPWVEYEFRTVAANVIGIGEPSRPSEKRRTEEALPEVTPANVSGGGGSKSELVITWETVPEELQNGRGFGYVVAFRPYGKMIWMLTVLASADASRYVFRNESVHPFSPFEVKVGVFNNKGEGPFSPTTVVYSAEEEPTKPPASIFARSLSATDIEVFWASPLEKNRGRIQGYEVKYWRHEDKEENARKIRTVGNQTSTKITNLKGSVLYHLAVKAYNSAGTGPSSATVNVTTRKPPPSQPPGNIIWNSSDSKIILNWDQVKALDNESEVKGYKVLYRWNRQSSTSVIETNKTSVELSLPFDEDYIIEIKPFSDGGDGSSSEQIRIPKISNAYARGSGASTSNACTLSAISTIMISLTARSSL
UniProt P83916, sequence (P83916 whole entry, looked up): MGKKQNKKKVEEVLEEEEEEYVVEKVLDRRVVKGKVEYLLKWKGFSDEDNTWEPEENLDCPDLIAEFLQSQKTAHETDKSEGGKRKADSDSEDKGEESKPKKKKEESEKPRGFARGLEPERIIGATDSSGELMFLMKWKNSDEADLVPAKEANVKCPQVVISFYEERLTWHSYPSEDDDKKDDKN
UniProt Q9BT78, sequence (Q9BT78 whole entry, looked up): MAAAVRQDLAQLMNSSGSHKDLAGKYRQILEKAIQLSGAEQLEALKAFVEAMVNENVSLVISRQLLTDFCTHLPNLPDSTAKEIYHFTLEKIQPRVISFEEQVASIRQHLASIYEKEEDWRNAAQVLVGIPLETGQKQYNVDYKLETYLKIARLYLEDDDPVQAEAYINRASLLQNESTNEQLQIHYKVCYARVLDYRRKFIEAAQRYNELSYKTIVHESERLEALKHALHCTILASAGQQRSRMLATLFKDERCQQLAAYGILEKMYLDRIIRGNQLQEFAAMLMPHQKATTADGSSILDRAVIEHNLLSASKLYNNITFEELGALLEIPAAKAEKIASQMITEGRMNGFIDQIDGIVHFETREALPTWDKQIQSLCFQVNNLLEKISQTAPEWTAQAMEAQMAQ
UniProt Q9NXV6, sequence (Q9NXV6 whole entry, looked up): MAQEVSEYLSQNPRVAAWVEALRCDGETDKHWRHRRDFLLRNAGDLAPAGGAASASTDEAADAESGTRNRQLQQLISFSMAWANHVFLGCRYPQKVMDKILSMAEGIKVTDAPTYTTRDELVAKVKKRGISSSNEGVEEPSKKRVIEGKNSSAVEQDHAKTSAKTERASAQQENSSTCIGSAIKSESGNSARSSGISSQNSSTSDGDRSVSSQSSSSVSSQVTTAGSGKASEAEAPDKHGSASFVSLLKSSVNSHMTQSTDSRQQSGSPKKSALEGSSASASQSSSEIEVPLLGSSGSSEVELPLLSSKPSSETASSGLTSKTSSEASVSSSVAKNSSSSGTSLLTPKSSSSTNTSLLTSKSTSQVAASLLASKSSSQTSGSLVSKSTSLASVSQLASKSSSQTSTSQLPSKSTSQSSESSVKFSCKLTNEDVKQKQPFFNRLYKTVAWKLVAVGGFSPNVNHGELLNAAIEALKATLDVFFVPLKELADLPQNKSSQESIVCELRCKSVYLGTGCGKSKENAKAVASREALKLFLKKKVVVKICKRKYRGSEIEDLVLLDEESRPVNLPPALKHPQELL
UniProt P21964, sequence (P21964 whole entry, looked up): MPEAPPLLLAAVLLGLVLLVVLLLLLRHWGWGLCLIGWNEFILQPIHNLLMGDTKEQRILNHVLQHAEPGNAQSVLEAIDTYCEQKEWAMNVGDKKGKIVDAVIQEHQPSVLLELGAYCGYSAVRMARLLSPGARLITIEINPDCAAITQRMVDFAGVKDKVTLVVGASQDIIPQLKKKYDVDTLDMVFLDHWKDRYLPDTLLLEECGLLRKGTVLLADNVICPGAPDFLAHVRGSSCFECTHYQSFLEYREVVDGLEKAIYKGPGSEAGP
UniProt Q8NHZ8, sequence (Q8NHZ8 whole entry, looked up): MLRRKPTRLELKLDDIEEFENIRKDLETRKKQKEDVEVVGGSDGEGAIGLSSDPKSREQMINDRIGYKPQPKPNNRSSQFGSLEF

Target | log2 fold change
CNDP2 (UniProt Q96KP4) | -0.067
CSNK1A1 (UniProt P48729) | -0.073
CNTN4 (UniProt Q8IWV2) | -0.099
CRLF3 (UniProt Q8IUI8) | 0.017
CDC123 (UniProt O75794) | -0.032
CPT1A (UniProt P50416) | 0.047
CERS2 (UniProt Q96G23) | -0.034
COQ7 (UniProt Q99807) | 0.007
CELF2 isoform 3 (UniProt O95319) | -0.038
COPS8 (UniProt Q99627) | -0.148
CBX1 (UniProt P83916) | -0.08
CDK5RAP3 isoform 4 (UniProt Q96JB5) | -0.038
CD53 (UniProt P19397) | -0.084
CCNK isoform 4 (UniProt O75909) | -0.042
COPS4 (UniProt Q9BT78) | -0.064
COASY isoform 2 (UniProt Q13057) | -0.09
CDKN2AIP (UniProt Q9NXV6) | -0.004
CDK6 (UniProt Q00534) | -0.004

Target | log2 fold change
CHCHD1 (UniProt Q96BP2) | -0.067
CLUH (UniProt O75153) | 0.094
CALCOCO2 isoform 4 (UniProt Q13137) | 0.024
COMT (UniProt P21964) | -0.081
COPS3 (UniProt Q9UNS2) | -0.023
CHERP (UniProt Q8IWX8) | 0.009
CPSF6 isoform 2 (UniProt Q16630) | -0.292 (active)
CDK13 (UniProt Q14004) | 0.095
COMMD2 (UniProt Q86X83) | 0.037
CDC26 (UniProt Q8NHZ8) | 0.212
CLCN3 isoform 2 (UniProt P51790) | -0.142
CAMKK2 (UniProt Q96RR4) | -0.182
CHKA (UniProt P35790) | 0.046
CSTF3 (UniProt Q12996) | 0.019
CD55 isoform 7 (UniProt P08174) | -0.14
CSNK2A1 (UniProt P68400) | -0.17
CIT isoform 4 (UniProt O14578) | 0.08

Compound: C[C@H](Nc1ncnc2nc[nH]c12)c1cc2cccc(Cl)c2c(=O)n1-c1ccccc1 [duvelisib]
Test: as above
Procedure, shortened: as §1

Target | log2 fold change
CNDP2 (UniProt Q96KP4) | 0.02
CSNK1A1 (UniProt P48729) | -0.04
CNTN4 (UniProt Q8IWV2) | 0.102
CRLF3 (UniProt Q8IUI8) | 0.076
CDC123 (UniProt O75794) | 0.159
CPT1A (UniProt P50416) | 0.022
CERS2 (UniProt Q96G23) | 0.036
COQ7 (UniProt Q99807) | 0.067
CELF2 isoform 3 (UniProt O95319) | -0.027
COPS8 (UniProt Q99627) | 0.096
CBX1 (UniProt P83916) | -0.006
CDK5RAP3 isoform 4 (UniProt Q96JB5) | 0.005
CD53 (UniProt P19397) | 0.234
CCNK isoform 4 (UniProt O75909) | -0.06
COPS4 (UniProt Q9BT78) | 0.029
COASY isoform 2 (UniProt Q13057) | 0.058
CDKN2AIP (UniProt Q9NXV6) | 0.031
CDK6 (UniProt Q00534) | 0.033

Target | log2 fold change
CHCHD1 (UniProt Q96BP2) | -0.061
CLUH (UniProt O75153) | 0.698 (active)
CALCOCO2 isoform 4 (UniProt Q13137) | 0.042
COMT (UniProt P21964) | 0.109
COPS3 (UniProt Q9UNS2) | -0.003
CHERP (UniProt Q8IWX8) | -0.025
CPSF6 isoform 2 (UniProt Q16630) | -0.004
CDK13 (UniProt Q14004) | 0.043
COMMD2 (UniProt Q86X83) | 0.097
CDC26 (UniProt Q8NHZ8) | -0.097
CLCN3 isoform 2 (UniProt P51790) | 0.015
CAMKK2 (UniProt Q96RR4) | 0.093
CHKA (UniProt P35790) | -0.002
CSTF3 (UniProt Q12996) | 0.061
CD55 isoform 7 (UniProt P08174) | -0.021
CSNK2A1 (UniProt P68400) | 0.01
CIT isoform 4 (UniProt O14578) | 0.064
